According to PubChem BioAssay (Tox21):
Records with an inconclusive call do not appear. Entries that show only a call come without a potency. Activity calls are given as the source filed them. The call rests on the fitted dose curve; in most records, active means well fitted activation curve with a large enough effect in the repeat runs; inconclusive means weak or mixed curves; inactive means flat fitted curve, though single readings scatter.

assay: A CellTox Green Cytotoxicity Assay to monitor cytotoxicity in HepG2 cells - 8 hour (AID 1224890); conditions: CellTox Green fluorescence; series mostly up to 76.8 µM; further: nearly all actives have a fitted effect of over 45% in size
From the text: National Center for Advancing Translational Sciences [NCATS]
NIH Chemical Genomics Center [NCGC]
U.S. Environmental Protection Agency [EPA]
National Institutes of Environmental Health Sciences [NIEHS]
National Toxicology Program [NTP]
Cell-based models are critical for drug discovery. Determining the natural cytotoxic effects resulting from test compounds is an essential research activity. A CellTox Green Cytotoxicity Assay to monitor cytotoxicity in real time of continues cell culture during 40 hours of the compound treatment was used to screen Tox21 10K library compounds in HepG2 cells. CellTox Green Cytotoxicity Assay is a nonlytic, homogeneous, biofluorescent method to measure cytotoxicity in cell culture after experimental manipulation. The assay system uses a proprietary asymmetric cyanine dye that is excluded from viable cells but preferentially stains the dead cell's DNA. […] Viable cells produce no appreciable increases in fluorescence. Therefore, the fluorescence signal produced by the binding interaction with dead cell DNA is proportional to cytotoxicity.
The mixture of HepG2 cell suspension and reagents were dispensed at 600cells/6 ul/well in 1536-well tissue culture treated black solid bottom plates using a Multidrop dispenser. After the assay plates were incubated at a 37 C/5% CO2 incubator for 5 hours, 23 nL of compounds dissolved in DMSO, positive and negative controls was transferred to the assay plate by a pintool work station. The plates were incubated at 37 C for 40 hours. The fluorescence intensity were measured at 0h, 8h, 16h, 24h, 32h and 40h time points using ViewLux plate reader during compound treatment.
Potency means the concentration at half of the fitted maximal effect.

Structure (SMILES)	Potency	cytotoxicity increase
N#C/C(N)=C(/N)C#N	inactive	
CO[C@@H]1[C@H](OC(=O)NC(=O)CCl)CC[C@]2(CO2)[C@H]1[C@@]1(C)O[C@@H]1CC=C(C)C		-1.9% [at 15.8 µM] (inactive)
[CH3][Sn]([CH3])([Cl])[Cl]	inactive	
CCn1cc[n+](C)c1	inactive	
N#CCc1ccccc1	inactive	
COC(=O)C(C)N(C(=O)Cc1ccccc1)c1c(C)cccc1C (stereo not given)	inactive	
O=C1C(=O)c2cccc3cccc1c23	inactive	
II	38.9 µM (active)	
COC(=O)C(Br)CBr (stereo not given)	inactive	
Clc1cc(C(Cl)(Cl)Cl)cnc1Cl	inactive	
[O-][Cl+]O	inactive	
Cc1ccc(-c2c(Cl)nc(C#N)n2S(=O)(=O)N(C)C)cc1	inactive	
O=C1C(Cl)C(CCl)CN1c1cccc(C(F)(F)F)c1 (stereo not given)	inactive	
COc1cc(CC(C)N)cc2c1OCO2 (stereo not given)	inactive	
c1ccc(CN2CCNCC2)cc1	inactive	
O=[N+]([O-])c1ccccc1CCl	inactive	
Cn1sc(Cl)cc1=O	inactive	
c1ccc(C2CC2)c(OCC2=NCCN2)c1	inactive	
COP(=S)(OC)Oc1cc(Cl)c(I)cc1Cl	inactive	
CN(C)c1ccc(N(C)C)cc1	inactive	

Structure (SMILES)	Potency	cytotoxicity increase
Nc1nc(N)nc(N)n1	inactive	
CN1[C@@H]2CC[C@H]1CC(OC(=O)c1cc(Cl)cc(Cl)c1)C2 (stereo not given in full)	inactive	
CCOc1nc(F)cc2nc(S(=O)(=O)Nc3c(Cl)cccc3Cl)nn12	inactive	
CCOP(O)OCC	inactive	
CCOP(=S)(Oc1ccc([N+](=O)[O-])cc1)c1ccccc1 (stereo not given)	inactive	
CCN(C)N=O	inactive	
CC(C)(OO)c1ccccc1	inactive	
CC(C)(C)C(O)C(Oc1ccc(Cl)cc1)n1cncn1 (stereo not given)	inactive	
O=C1CN=C(c2ccccc2)c2cc(Cl)ccc2N1CC1CC1	inactive	
NCCCNCCCN	inactive	
CCOc1ccc(C(C)(C)COCc2cccc(Oc3ccccc3)c2)cc1	inactive	
COCC(C)N(C(=O)CCl)c1c(C)csc1C (stereo not given)	inactive	
OCCCBr	inactive	
COCCOCCO	inactive	
CC1(C)[C@H](C=C(Cl)Cl)[C@@H]1C(=O)O[C@@H](C#N)c1cccc(Oc2ccccc2)c1	inactive	
O=Cc1ccc(Cl)cc1Cl	inactive	
O=C(O)C(F)(F)C(F)(F)C(F)(F)C(F)(F)C(F)(F)C(F)(F)C(F)(F)C(F)(F)C(F)(F)F	inactive	
C=CC(C)=O	inactive	
C/C=C/C=O	inactive	
O=C1NCN(c2ccccc2)C12CCN(CCCOc1ccc(F)cc1)CC2	inactive	
